Measured values from PubChem BioAssay.
Calls of active or inactive are those of the source.

How the values were obtained:
[1] = small molecules captured by biotinylated probe aFSTL3 – biochemical, small-molecule microarray, fluorescence 635/667, stem cell growth factor project, primary screen (AID 1064); conditions: higher = more signal;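 note: measures binding of the biotinylated anti-FSTL3 antibody to printed compounds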
[2] = binders from COS7 lysate, DM2A8 probe, primary screen, torsin A project, cell lysate, small-molecule microarray, fluorescence 635/667 (AID 1065); conditions: higher = more signal, COS7 lysate expressing mutant human TOR1A
[3] = small molecules captured by biotinylated probe aFGF2 – biochemical, small-molecule microarray, fluorescence 635/667, stem cell growth factor project, primary screen (AID 1067); conditions: higher = more signal;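 note: measures binding of biotinylated aFGF2 protein to printed compounds on slides; z-score merges feature fluorescence and signal-to-noise across triplicate slides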
[4] = small molecules captured by biotinylated probe aFGF10 – biochemical, small-molecule microarray, fluorescence 635/667, stem cell growth factor project, primary screen (AID 1071); conditions: higher = more signal;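 note: score merges 667 nm spot intensity and signal to noise from triplicate slides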
[5] = molecular target: Neurogenic locus notch homolog protein 2 (Homo sapiens) (UniProt Q04721); assay: small molecules binding Notch2 protein – biochemical, small-molecule microarray, 635 nm fluorescence, stem cell growth factors, primary screen (AID 1073); conditions: higher = more signal
[6] = molecular target: Pro-neuregulin-1, membrane-bound isoform (Homo sapiens) (UniProt Q02297); assay: small molecules binding neuregulin-1 protein – biochemical, small-molecule microarray, fluorescence 635/667, psychiatric disease protein project, primary screen (AID 1075); conditions: NRG1 binding, 635 nm fluorescence, higher = more signal;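 note: score combines 667 nm spot fluorescence with signal to noise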
[7] = test system: Neuregulin-1 EGF-like domain; assay: small molecules binding NRG1 EGF domain – biochemical, small-molecule microarray, 635 nm fluorescence, primary screen (AID 1081); conditions: higher = more signal;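 note: binding of the protein to compounds printed on small-molecule microarray slides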
[8] = FRG1 expression reporter modulators in myotubes – cell-based, C2C12 myotubes, firefly/Renilla luciferase, luminescence, FRG1 inhibition for FSHD, primary screen (AID 1084); conditions: FRG1 promoter luciferase, higher = more signal, called active from +8 up or from −8 down
[9] = small molecules captured by biotinylated probe aFST – biochemical, small-molecule microarray, fluorescence 635/667, stem cell growth factor project, primary screen (AID 1086); conditions: higher = more signal;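 note: score merges 667 nm fluorescence with signal-to-noise of each printed compound spot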
[10] = binders of probe aHhip on microarray, primary screen, stem cell growth factor project, biochemical, small-molecule microarray, fluorescence 635/667 (AID 1087); conditions: higher = more signal;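 note: score merges spot fluorescence at 667nm with spot signal to noise ratio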
[11] = test system: PRMT1 (protein arginine N-methyltransferase 1); assay: small molecules binding arginine methyltransferase PRMT1 – biochemical, small-molecule microarray, 635 nm fluorescence, primary screen (AID 1088); conditions: higher = more signal;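 note: binding of Prmt1 protein to compounds spotted on small-molecule microarray slides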
[12] = growth effects on S. cerevisiae YJM789 – YJM789 clinical isolate, OD600, 24 h, basal, primary screen (AID 1089); conditions: higher = more signal, called active from +8 up or from −8 down;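 note: growth of clinical yeast isolate S. cerevisiae YJM 789 seeded 1000 cells per well; test concentration not given here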
[13] = S. pombe growth modifiers, basal conditions – strain 972, OD600, 24 h, no modulator, primary screen (AID 1090);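 note: basal condition with compound alone and no growth modifier present; test concentration not given here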; conditions: S. pombe 972 growth, higher = more signal, called active from +8 up or from −8 down
[14] = budding yeast growth modifiers under rapamycin – strain BY4716, OD600, 96 h, primary screen (AID 1091); note: test concentration not given here; conditions: S. cerevisiae BY4716 + rapamycin, higher = more signal, called active from +8 up or from −8 down
[15] = molecular target: Torsin-1A-interacting protein 2 (Homo sapiens) (UniProt Q8NFQ8); assay: small molecules binding lysate-expressed LULL1 – cell lysate, human LULL1 lysate, 635/667 nm fluorescence, primary screen (AID 1092); conditions: small-molecule microarray, hLULL1 lysate binding, 635 nm fluorescence; higher = more signal;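 note: probe is lysate of COS7 cells overexpressing human LULL1; score merges per-feature 667 nm fluorescence with signal-to-noise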
[16] = optical density change of DRC41 E. coli – strain DRC41, OD650, 24 h, E. coli filamentation project, primary screen (AID 1093);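 note: MC1000 strain lacking acrAB efflux and sulA so SOS filamentation is blocked; test concentration not given here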; conditions: E. coli DRC41 growth, higher = more signal, called active from +8 up or from −8 down
[17] = probe aLefty2 binding to arrayed compounds – biochemical, biotinylated probe, 635/667 nm fluorescence, primary screen (AID 1094); conditions: small-molecule microarray, higher = more signal;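 note: score merges spot fluorescence near 667 nm with spot signal-to-noise ratio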
[18] = test system: Noggin (protein binding on small-molecule microarray); assay: small molecules binding Noggin protein – biochemical, 635/667 nm fluorescence, primary screen (AID 1095); conditions: 635 nm fluorescence, higher = more signal;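 note: score merges 667 nm feature fluorescence with signal to noise over triplicate slides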
[19] = molecular target: Neurogenic locus notch homolog protein 3 (Homo sapiens) (UniProt Q9UM47); assay: small molecules binding NOTCH3 protein – biochemical, 635/667 nm fluorescence, primary screen (AID 1096); conditions: small-molecule microarray, 635 nm fluorescence, higher = more signal
[20] = probe aEGFR binding to arrayed compounds – biochemical, biotinylated probe, 635/667 nm fluorescence, primary screen (AID 1097); conditions: small-molecule microarray, higher = more signal;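 note: probe is a biotinylated anti-EGFR antibody binding compounds printed on slides; score combines fluorescence near 667 nm and signal to noise of each spot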

Neurogenic locus notch homolog protein 2 (Homo sapiens), sequence (Q04721 whole entry, looked up, canonical isoform): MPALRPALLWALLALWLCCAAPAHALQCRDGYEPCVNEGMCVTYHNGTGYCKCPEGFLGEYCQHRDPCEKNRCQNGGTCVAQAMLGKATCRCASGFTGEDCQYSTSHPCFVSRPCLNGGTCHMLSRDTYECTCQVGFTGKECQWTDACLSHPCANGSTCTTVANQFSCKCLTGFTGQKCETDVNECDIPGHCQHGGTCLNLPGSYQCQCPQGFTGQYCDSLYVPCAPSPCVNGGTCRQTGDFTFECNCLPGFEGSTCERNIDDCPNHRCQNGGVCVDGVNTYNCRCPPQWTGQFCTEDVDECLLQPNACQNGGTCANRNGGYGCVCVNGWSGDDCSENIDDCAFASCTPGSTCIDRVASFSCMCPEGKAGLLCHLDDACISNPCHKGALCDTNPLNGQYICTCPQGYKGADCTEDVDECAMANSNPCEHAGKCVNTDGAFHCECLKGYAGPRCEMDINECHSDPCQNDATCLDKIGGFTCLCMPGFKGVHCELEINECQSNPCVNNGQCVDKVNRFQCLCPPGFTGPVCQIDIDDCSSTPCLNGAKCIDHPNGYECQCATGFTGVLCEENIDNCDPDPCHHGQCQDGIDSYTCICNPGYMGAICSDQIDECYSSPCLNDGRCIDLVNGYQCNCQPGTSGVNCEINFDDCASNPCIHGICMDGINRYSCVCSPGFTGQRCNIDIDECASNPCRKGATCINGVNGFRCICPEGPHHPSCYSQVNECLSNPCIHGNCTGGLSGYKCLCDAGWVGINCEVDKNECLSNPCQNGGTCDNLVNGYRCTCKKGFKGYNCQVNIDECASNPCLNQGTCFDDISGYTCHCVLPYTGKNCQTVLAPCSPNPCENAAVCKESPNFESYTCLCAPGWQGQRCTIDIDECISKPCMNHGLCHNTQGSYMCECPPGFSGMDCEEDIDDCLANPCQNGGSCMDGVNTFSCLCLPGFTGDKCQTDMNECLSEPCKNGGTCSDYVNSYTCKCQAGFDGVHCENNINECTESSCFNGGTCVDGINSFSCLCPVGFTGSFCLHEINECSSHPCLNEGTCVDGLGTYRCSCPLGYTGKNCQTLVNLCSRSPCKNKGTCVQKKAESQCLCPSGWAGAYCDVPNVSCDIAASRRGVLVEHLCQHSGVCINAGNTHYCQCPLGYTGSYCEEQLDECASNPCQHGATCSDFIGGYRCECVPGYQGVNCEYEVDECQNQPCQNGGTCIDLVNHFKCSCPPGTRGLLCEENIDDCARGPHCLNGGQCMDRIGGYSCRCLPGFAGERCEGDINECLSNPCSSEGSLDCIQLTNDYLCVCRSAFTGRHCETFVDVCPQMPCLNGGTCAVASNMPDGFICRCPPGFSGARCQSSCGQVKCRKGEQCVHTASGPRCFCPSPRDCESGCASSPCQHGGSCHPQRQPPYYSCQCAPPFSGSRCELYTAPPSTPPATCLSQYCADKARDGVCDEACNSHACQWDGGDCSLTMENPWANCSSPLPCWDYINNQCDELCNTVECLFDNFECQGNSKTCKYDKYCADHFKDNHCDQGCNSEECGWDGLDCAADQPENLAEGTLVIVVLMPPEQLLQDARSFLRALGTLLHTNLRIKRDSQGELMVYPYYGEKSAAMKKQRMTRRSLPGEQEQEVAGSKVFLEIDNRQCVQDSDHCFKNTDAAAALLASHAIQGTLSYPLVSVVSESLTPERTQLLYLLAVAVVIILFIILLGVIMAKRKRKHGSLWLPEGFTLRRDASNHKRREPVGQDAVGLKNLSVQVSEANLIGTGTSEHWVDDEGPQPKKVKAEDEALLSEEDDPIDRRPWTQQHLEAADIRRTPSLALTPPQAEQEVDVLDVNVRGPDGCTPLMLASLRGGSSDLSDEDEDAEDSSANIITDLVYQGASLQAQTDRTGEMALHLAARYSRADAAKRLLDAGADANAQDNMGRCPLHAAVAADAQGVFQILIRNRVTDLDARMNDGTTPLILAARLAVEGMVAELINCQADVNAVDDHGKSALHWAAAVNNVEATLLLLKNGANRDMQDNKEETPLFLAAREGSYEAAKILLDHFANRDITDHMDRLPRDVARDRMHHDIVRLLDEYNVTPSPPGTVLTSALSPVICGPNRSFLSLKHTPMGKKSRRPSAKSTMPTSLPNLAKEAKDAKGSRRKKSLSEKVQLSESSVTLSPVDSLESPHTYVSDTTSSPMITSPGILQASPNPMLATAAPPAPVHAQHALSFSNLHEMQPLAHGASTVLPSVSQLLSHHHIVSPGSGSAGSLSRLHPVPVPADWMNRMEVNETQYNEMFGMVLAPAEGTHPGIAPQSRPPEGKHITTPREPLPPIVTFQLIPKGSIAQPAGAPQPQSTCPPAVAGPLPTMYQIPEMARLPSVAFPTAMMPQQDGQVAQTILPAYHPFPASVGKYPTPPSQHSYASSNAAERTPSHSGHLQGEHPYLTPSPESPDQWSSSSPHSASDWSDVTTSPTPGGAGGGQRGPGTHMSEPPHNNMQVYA
Neurogenic locus notch homolog protein 3 (Homo sapiens), sequence (Q9UM47 whole entry, looked up): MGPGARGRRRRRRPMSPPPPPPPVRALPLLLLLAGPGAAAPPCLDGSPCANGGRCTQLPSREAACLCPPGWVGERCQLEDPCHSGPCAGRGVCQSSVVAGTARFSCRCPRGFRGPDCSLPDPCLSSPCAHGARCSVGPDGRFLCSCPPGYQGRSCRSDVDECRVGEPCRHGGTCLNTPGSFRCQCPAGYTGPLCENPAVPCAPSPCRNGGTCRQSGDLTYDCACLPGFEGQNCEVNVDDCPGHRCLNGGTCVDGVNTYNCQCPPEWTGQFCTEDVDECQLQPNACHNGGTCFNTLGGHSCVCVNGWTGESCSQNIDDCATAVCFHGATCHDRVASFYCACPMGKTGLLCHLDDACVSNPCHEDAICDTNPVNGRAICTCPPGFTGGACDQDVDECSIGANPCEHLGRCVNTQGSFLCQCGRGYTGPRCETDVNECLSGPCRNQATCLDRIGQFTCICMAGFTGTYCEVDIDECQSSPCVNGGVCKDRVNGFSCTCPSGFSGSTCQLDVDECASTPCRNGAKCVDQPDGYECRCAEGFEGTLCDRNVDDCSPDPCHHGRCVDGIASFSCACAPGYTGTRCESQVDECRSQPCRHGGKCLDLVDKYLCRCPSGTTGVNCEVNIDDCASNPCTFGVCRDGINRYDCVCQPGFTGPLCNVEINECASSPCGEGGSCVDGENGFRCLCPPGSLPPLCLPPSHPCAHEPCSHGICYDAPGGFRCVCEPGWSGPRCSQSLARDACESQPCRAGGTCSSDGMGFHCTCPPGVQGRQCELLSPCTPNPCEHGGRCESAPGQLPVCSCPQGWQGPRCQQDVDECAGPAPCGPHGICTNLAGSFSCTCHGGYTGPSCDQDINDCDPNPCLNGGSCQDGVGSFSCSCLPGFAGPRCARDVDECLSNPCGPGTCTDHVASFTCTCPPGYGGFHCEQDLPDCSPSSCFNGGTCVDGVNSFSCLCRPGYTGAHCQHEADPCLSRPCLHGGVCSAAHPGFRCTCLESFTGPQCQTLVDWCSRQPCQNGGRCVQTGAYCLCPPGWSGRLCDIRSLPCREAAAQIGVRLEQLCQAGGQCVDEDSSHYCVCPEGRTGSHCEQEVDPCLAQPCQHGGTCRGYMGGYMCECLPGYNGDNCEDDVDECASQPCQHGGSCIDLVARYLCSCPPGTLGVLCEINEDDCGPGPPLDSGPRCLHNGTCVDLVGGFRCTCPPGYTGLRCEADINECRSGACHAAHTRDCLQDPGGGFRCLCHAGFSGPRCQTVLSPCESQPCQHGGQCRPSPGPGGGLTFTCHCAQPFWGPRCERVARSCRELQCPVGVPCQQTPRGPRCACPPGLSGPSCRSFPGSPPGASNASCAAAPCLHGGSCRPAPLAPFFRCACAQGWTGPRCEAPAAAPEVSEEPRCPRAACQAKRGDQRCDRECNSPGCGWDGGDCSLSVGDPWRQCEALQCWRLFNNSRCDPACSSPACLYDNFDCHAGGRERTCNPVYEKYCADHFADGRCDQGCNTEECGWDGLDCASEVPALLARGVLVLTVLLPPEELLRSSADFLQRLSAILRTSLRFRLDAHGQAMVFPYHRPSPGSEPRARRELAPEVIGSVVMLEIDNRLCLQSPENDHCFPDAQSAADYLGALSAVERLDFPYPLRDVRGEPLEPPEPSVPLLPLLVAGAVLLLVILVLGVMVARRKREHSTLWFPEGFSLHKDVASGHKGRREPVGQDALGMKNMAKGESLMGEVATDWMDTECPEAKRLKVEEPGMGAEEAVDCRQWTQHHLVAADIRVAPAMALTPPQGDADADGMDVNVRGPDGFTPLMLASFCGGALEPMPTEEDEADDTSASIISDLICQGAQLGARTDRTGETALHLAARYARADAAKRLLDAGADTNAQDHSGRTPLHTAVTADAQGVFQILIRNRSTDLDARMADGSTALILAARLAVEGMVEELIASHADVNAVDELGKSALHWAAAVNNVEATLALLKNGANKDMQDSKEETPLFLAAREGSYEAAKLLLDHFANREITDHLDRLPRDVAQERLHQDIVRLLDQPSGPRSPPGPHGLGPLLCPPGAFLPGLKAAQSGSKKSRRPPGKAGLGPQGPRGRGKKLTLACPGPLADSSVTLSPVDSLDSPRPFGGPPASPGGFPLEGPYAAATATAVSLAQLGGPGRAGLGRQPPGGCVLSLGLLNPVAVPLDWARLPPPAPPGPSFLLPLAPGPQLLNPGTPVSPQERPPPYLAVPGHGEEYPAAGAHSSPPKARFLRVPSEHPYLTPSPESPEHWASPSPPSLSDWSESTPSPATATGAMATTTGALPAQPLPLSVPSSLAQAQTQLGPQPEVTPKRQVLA

| SMILES | composite z-score [1] | composite z-score [2] | composite z-score [3] | composite z-score [4] | composite z-score [5] | composite z-score [6] | composite z-score [7] | z-score [8] | composite z-score [9] | composite z-score [10] | composite z-score [11] | z-score [12] | z-score [13] | z-score [14] | composite z-score [15] | z-score [16] | composite z-score [17] | composite z-score [18] | composite z-score [19] | composite z-score [20] |
| --- | --- | --- | --- | --- | --- | --- | --- | --- | --- | --- | --- | --- | --- | --- | --- | --- | --- | --- | --- | --- |
| [N-]=[N+]=NCc1ccccc1C[C@@]1(C(=O)O)N=C(c2ccc(OCCCO)cc2)O[C@@H]1c1ccccc1CN=[N+]=[N-] | 0.0419 | 1.34 | -0.01 | 0.556 | 1.17 | 1.1 | 1.22 | 2.88 (inactive) | 0.663 | -0.173 | 1.28 | -1.5 (inactive) | -3.13 (inactive) | -1.55 (inactive) | 1.59 | 0.345 (inactive) | 0.0829 | 0.34 | 0.679 | 0.0264 |
| CCOC(=O)C1=CC[C@@H](c2ccccc2)N(S(=O)(=O)C[Si](C)(C)C)[C@H]1c1ccccc1 | -0.267 | 0.505 | -0.0181 | 0.389 | 1.25 | 0.652 | 0.924 | -2.47 (inactive) | 1.25 | -0.123 | 1.08 | -0.514 (inactive) | 0.984 (inactive) | 0.416 (inactive) | 2.26 | -0.453 (inactive) | 0.138 | 0.291 | 1.09 | 0.154 |
| O=c1cccc(-c2ccccc2C(F)(F)F)o1 | 0.912 | -0.0924 | 0.409 | -0.331 | -0.489 | -0.168 | 0.381 | 0.364 (inactive) | 0.862 | 0.173 | -0.205 | -0.35 (inactive) | -0.392 (inactive) | 0.591 (inactive) | 1.08 | -0.582 (inactive) | 0.659 | -0.798 | -0.85 | 0.323 |
| COc1ccc([Si](C)(C)[C@H]2[C@H](CCO)O[C@@]3(C(=O)N(Cc4ccc(N5CCOC5=O)cc4)c4ccccc43)[C@@H]2C)cc1 | 0.173 | 0.306 | -0.137 | 0.034 | -0.0425 | 1.11 | 0.664 | -4.39 (inactive) | -0.083 | -0.0994 | 1.06 | 3.62 (inactive) | 0.623 (inactive) | 35.9 (active) | 1.27 | 0.816 (inactive) | -0.139 | 0.0178 | 0.287 | -0.315 |
| COC(=O)[C@@]1(Cc2ccc(OC)cc2)[C@H]2c3cc(C(=O)N(C)C)n(Cc4ccsc4Br)c3C[C@H]2CN1C(=O)c1ccccc1 | 0.254 | -0.162 | 0.336 | 0.752 | 1.64 | 1.89 | 0.856 | -0.778 (inactive) | 0.45 | 0.239 | -0.323 | 1.36 (inactive) | 1.51 (inactive) | 1.53 (inactive) | 3.41 | 0.126 (inactive) | 0.599 | -0.56 | 0.251 | 0.301 |
| COCCOC(=O)N1C(=O)[C@@]2(c3cc(C#CC4(O)CCCCCC4)ccc31)[C@H](c1ccccc1OCCO)N1[C@H](c3ccccc3)[C@H](c3ccccc3)OC(=O)[C@H]1[C@@H]2C(=O)N1CCCCCCC1 | 2.94 | 1.24 | 0.324 | 0.256 | 0.869 | 1.45 | 1.29 | -0.926 (inactive) | 2.73 | 1.83 | 1.54 | 1.94 (inactive) | 1.26 (inactive) | 3.54 (inactive) | 3.47 | 0.0805 (inactive) | 1.31 | 1.75 | 1.1 | -0.0351 |
| O=C1O[C@@H](c2ccccc2)[C@@H](c2ccccc2)N2[C@@H](c3ccc(OCCO)cc3)[C@]3(C(=O)Nc4ccc(C#CCCO)cc43)[C@@H](C(=O)Nc3nc4ccccc4s3)[C@H]12 | 0.0758 | 0.482 | -0.0316 | 0.444 | 1.03 | 1.14 | 1.07 | 0.28 (inactive) | 1.27 | -0.0241 | 1.5 | 1.32 (inactive) | 0.415 (inactive) | 1.72 (inactive) | 3.06 | 2.55 (inactive) | -0.0826 | 0.677 | 1.06 | -0.0531 |
| C=CCOC(=O)[C@H]1[C@@H]2C(=O)O[C@@H](c3ccccc3)[C@@H](c3ccccc3)N2[C@@H](c2ccc(OCCOC(=O)[C@@H]3C[C@@H]4C(=O)N[C@@H](Cc5ccccc5)C(=O)N4[C@@H]3c3ccc(O)cc3)cc2)[C@]12C(=O)Nc1ccccc12 | -0.372 | 0.268 | -0.0713 | 0.278 | 0.217 | 0.403 | 1.21 | 0.503 (inactive) | -0.121 | -0.0645 | 1.55 | 0.455 (inactive) | -0.113 (inactive) | 3.75 (inactive) | 2.13 | 0.0664 (inactive) | -0.151 | 1.65 | 0.758 | -0.0929 |
| CC(C)C[C@H]1NC(=O)[C@@H](C)NC(=O)[C@@]23C(=O)N[C@@H](Cc4ccccc4)C2[C@H](C)[C@@]2(C)O[C@H]2C3/C=C/C/C=C\CNC1=O (stereo not given in full) | -0.112 | -0.0039 | -0.185 | 0.346 | 0.125 | 0.483 | 0.798 | 1.85 (inactive) | -0.141 | -0.121 | 0.938 | -0.904 (inactive) | -0.721 (inactive) | -0.651 (inactive) | 1.28 | -0.64 (inactive) | -0.221 | 0.407 | 0.596 | -0.0615 |
| COc1ccc(C#Cc2ccc3c(c2)[C@]2(C(=O)N3)[C@H](c3ccc(OCCO)cc3)N3[C@H](c4ccccc4)[C@H](c4ccccc4)OC(=O)[C@H]3[C@@H]2C(=O)O)cc1 | -0.302 | 0.478 | 0.0296 | 1.12 | 1.34 | 0.343 | 1.25 | 0.373 (inactive) | 0.29 | -0.0454 | 1.54 | 2.83 (inactive) | 0.685 (inactive) | 1.4 (inactive) | 3.21 | 2.57 (inactive) | -0.232 | 1.29 | 1.04 | 0.0649 |
